Test results as given in PubChem BioAssay (NCATS).
Where “and” joins values, the source holds several entries; their conditions need not be identical. Equal entries are not always repeated. Inconclusive results are not listed. Calls of active or inactive are those of the source. Unless noted, calls come from the whole dose curve; as a rule, active = well fitted curve in the direction sought with a large enough effect; inconclusive = small, poorly fitted or top-dose-only effect, or another doubt; inactive = no such curve, though single readings can be large; an effect the other way counts as inactive or inconclusive.

Key:
[1] = AP1 Signaling Pathway (AID 357; active = well fitted curve in either direction with a large enough effect, not every such curve was filed as active;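 note: ME-180 reporter cells stimulated with EGF at its EC50 level; % is set by controls: 0 for no effect and ±100 for the full control effect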); conditions: ME-180 AP-1-bla reporter, EGF-induced, beta-lactamase ratio, 5 h
Procedure, shortened: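 Cells are seeded overnight, exposed to compound titrations and an EC50 level of EGF for 5 hours at 37 °C, then loaded with CCF4 dye for 2.5 hours. Beta-lactamase activity under the AP-1 element is read as a blue/green ratio.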

[2] = biological target: Cytochrome P450 1A2 (Homo sapiens) (UniProt P05177); experiment: p450-cyp1a2 (AID 410; calls by dose curve;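 note: -100% = full effect of reference inhibitor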)
Procedure, shortened: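 Luminescent readout of luciferin formed from Luciferin-ME by human CYP1A2; data normalized against complete inhibition by 57 uM furafylline. Enzyme 20nM, substrate 100uM at Km, 100mM KPO4 buffer, 60 min reaction at room temperature.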

[3] = NFAT Signaling Pathway (AID 444; active = well fitted curve in either direction with a large enough effect, not every such curve was filed as active;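 note: carbachol stimulus at about its EC50 of 1 µM final; % is set by controls: 0 for no effect and ±100 for the full control effect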); conditions: Jurkat NFAT-bla M1, carbachol, beta-lactamase ratio, 5 h
Procedure, shortened: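 Jurkat cells carrying an NFAT-driven β-lactamase reporter and co-transfected muscarinic M1 receptor were treated with compound plus carbachol (1 uM final, an EC50 level) for 5 h at 37 °C. CCF4 loading followed for 1 h at RT; 460/530 nm ratio gave %activity.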

[4] = Stat Signaling Pathway (AID 446; active = well fitted curve in either direction with a large enough effect, not every such curve was filed as active;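 note: ME-180 cervical cancer cells given 40 pM IL-6 alongside compound; SIE-controlled beta-lactamase reporter measured as 460/530 nm FRET emission ratio; % is set by controls: 0 for no effect and ±100 for the full control effect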); conditions: ME-180 SIE beta-lactamase reporter, IL-6 stimulated, 5 h
Procedure, shortened: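 Screening format detects activators and inhibitors alike: ME-180 SIE-bla cells stimulated at 40 pM IL-6 for 5 hrs with compound, then dual-emission beta-lactamase read at 405 nm excitation.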

[5] = biological target: Glucocorticoid receptor (Homo sapiens) (UniProt P04150); experiment: GR-GFP Redistribution (AID 450;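 active = compounds whose dose series gives a full or clear partial fitted curve of increased nuclear translocation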; note: potency is the fitted concentration of half-maximal effect); conditions: U2OS GR-GFP nuclear translocation, laser cytometry, 2 h
[6] = biological target: Glucocorticoid receptor (Homo sapiens) (UniProt P04150); experiment: GR-EFC Redistribution (AID 451; calls by dose curve; note: potency is the fitted concentration of half-maximal effect); conditions: CHO-K1 GR-EFC translocation, beta-gal luminescence, 2 h
Procedure, shortened: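 CHO-K1 cells stably expressing nuclear-localized β-gal enzyme acceptor and GR fused C-terminally to the enzyme donor fragment; ligand-driven nuclear translocation restores β-gal by complementation. Compounds titrated up to 46 uM final, 2 h at 37 °C; luminescence read.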

[7] = biological target: Mitogen-activated protein kinase 10 (Mus musculus) (UniProt Q61831); experiment: JNK3 AlphaScreen Assay (AID 530; active = well fitted curve in either direction with a large enough effect, not every such curve was filed as active;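 note: kinase came from lysate of stimulated human HepG2 cells; signal reports phosphorylation of biotinylated GST-cJun 1-79 at Ser73 with 10 µM ATP; % is set by controls: 0 for no effect and ±100 for the full control effect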)
Procedure, shortened: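 Inhibitors reduce antibody binding to phosphorylated biotin-cJun, lowering AlphaScreen luminescence. Lysates from HepG2 cells pre-activated by IL-1beta plus TNF-alpha supplied JNK3; compounds were titrated.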

[8] = biological target: 3',5'-cyclic-AMP phosphodiesterase 4B (Homo sapiens) (UniProt Q07343); experiment: qHTS Assay for Inhibitors of PDE-IV (AID 607; active = well fitted activation curve with a large enough effect in the main read-out, with a control signal flat, not every such curve was filed as active; note: % of control where 0% means no effect)
Procedure, shortened: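 The readout is membrane depolarisation from a cAMP-sensing CNG channel, detected with a potential dye at ex 535/em 590. Cells were HEK293-derived (endogenous PDE-IV) at 1000 cells/well, titrated up to 22.9 uM final.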

[9] = biological target: Guanine nucleotide-binding protein G(i) subunit alpha-1 (Homo sapiens) (UniProt P63096); experiment: qHTS Assay for Inhibitors of RGS12 GoLoco Motif Activity (Green Fluorophore) (AID 879);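 note: 0% = labeled peptide with Gαi1 and full inhibition = labeled peptide alone without protein; negative values mean loss of peptide binding seen as reduced polarization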
Procedure, shortened: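 Fluorescence polarization assay: 50 nM Gαi1 with 10 nM FITC-labeled RGS12 GoLoco peptide in 10 mM Tris pH 7.5, 150 mM NaCl, 0.1 mM GDP, 0.05% NP40, 10 min at room temperature with compound.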

[10] = biological target: Cytochrome P450 2C9 (Homo sapiens) (UniProt P11712); experiment: qHTS Assay for Inhibitors and Substrates of Cytochrome P450 2C9 (AID 883); note: % is set by controls: 0 for no effect and ±100 for the full control effect; nearly all actives have a fitted effect of over 60% in size
Procedure, shortened: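 Human CYP2C9 (10nM) hydroxylated Luciferin-H (100uM, at its KM) to luciferin in 25mM KPO4. Compound was preincubated 10 min at 37C, then NADPH regeneration started a 60 min reaction at 37C. Luminescence was read after detection reagent, normalized to 57uM sulphaphenazole.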

[11] = biological target: Cytochrome P450 3A4 (Homo sapiens) (UniProt P08684); experiment: qHTS Assay for Inhibitors and Substrates of Cytochrome P450 3A4 (AID 884); note: % is set by controls: 0 for no effect and ±100 for the full control effect; nearly all actives have a fitted effect of over 50% in size
Procedure, shortened: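 20 nM human CYP3A4 with 25 uM Luciferin-PPXE (at KM) in 200 mM KPO4, preincubated 10 min with compound; NADPH regeneration started a 60 min RT reaction. Luciferin detected by luminescence, normalized to 57 uM ketoconazole as full inhibition.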

[12] = biological target: Cytochrome P450 2D6 (Homo sapiens) (UniProt P10635); experiment: qHTS Assay for Inhibitors and Substrates of Cytochrome P450 2D6 (AID 891);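 note: luciferin methyl ether substrate demethylated by CYP2D6 with NADPH regeneration; % is set by controls: 0 for no effect and ±100 for the full control effect; nearly all actives have a fitted effect of over 60% in size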
Procedure, shortened: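 Human CYP2D6 (5 nM) with 30 uM Luciferin-ME EGE (at Km) in 100 mM KPO4, compound preincubated 10 min, then NADPH regeneration system for 60 min at room temperature. Luciferin read by luminescence; normalized to 1.43 uM quinidine.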

[13] = biological target: Cytochrome P450 2C19 (Homo sapiens) (UniProt P33261); experiment: qHTS Assay for Inhibitors and Substrates of Cytochrome P450 2C19 (AID 899); note: % is set by controls: 0 for no effect and ±100 for the full control effect; nearly all actives have a fitted effect of over 60% in size
Procedure, shortened: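 Human CYP2C19 (5nM) with Luciferin-H EGE at 10uM (its KM) in 50mM KPO4 was preincubated with compound for 10 min at 37C. NADPH regeneration started a 60 min 37C reaction. Luciferin was read by luminescence, normalized to 57uM ketoconazole.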

[14] = Confirmation and Secondary Assay for Modulators of Hemoglobin Beta Chain Splicing at IVS2 654 locus (AID 910); note: % of control where 0% means no effect
Procedure, shortened: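 HeLa cells stably carrying EGFP interrupted by mutant beta-globin IVS2-654 intron (CMV-driven) were treated with compound for 2 days at 37C; corrected splicing was scored as total peak GFP intensity per well (488 nm excitation, 500-520 nm emission).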

[15] = qHTS Assay for Identification of Small Molecule Agonists for Thrombopoietin (TPO) Signaling Pathway (AID 917); note: % is set by controls: 0 for no effect and ±100 for the full control effect
Procedure, shortened: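 IL-3-dependent murine pro-B Ba/F3 cells, stably transfected with human TPO receptor and GpIIb-promoter luciferase, are incubated 24 hrs at 37 C with test compound and 26 pM TPO; luciferase signal is read after 10 min at room temperature.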

[16] = Confirmation and Secondary Assay for Modulators of Hemoglobin Beta Chain Splicing at IVS2 705 locus (AID 930);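 note: HeLa cells stably expressing the EGFP-705 splicing reporter; GFP fluorescence per well restored by corrected splicing of the IVS2-705 intron in EGFP; % of control where 0% means no effect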
Procedure, shortened: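 Read-out: total peak GFP fluorescence per well (488 nm excitation, 500-520 nm emission) by laser-scanning cytometry. Cells: HeLa EGFP-705 splicing reporter, 2 days compound exposure in Optimem/2% FCS.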

[17] = biological target: Muscarinic acetylcholine receptor M1 (Rattus norvegicus) (UniProt P08482); experiment: qHTS Assay for Antagonists of Acetylcholine Muscarinic M1 Receptor: Kinetic Measurement of Intracellular Calcium Response (AID 943);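 note: Fluo-4 calcium signal as peak divided by basal fluorescence over 4 min; nearly all actives have a fitted effect of over 75% in size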
Procedure, shortened: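 Rat M1-CHO cells, 2000/well, overnight → Fluo-4 no-wash dye with probenecid, 1 h 37C → compound 10 min, room temp → basal read 6 s → carbachol EC80 (100 nM) → 4 min kinetic read; peak/basal.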

[18] = biological target: Muscarinic acetylcholine receptor M1 (Rattus norvegicus) (UniProt P08482); experiment: qHTS Assay for Antagonists of Acetylcholine Muscarinic M1 Receptor: Measurement of IP-One Response (AID 944); note: nearly all actives have a fitted effect of over 75% in size
Procedure, shortened: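 M1-CHO (rat), 2000 cells/well, overnight recovery; cpd 10 min; carbachol EC80 (200 nM), 30 min, HEPES buffer + 50 mM LiCl pH 7.4; IP-One HTRF, Ex 337, Em 620/665 nm.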

[19] = biological target: Pyruvate kinase (Leishmania mexicana) (UniProt Q27686); experiment: qHTS Validation Assay for Inhibitors of Leishmania Mexicana Pyruvate Kinase (AID 945);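 note: 0% = DMSO only neutral control wells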
Procedure, shortened: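 Luminescent ATP detection (PKLight) after a 1 h room-temperature reaction of 0.2 nM LmPYK E451W mutant with 0.5 mM PEP and 0.1 mM ADP at pH 7.2. Activity is normalized to DMSO-only control wells.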

[20] = biological target: Pyruvate kinase PKM (Homo sapiens) (UniProt P14618); experiment: qHTS Assay for Activators of Human Muscle Pyruvate Kinase (AID 954; active = well fitted curve in the direction sought with a large enough effect, not every such curve was filed as active;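 note: 0% = uninhibited enzyme and -100% = no enzyme or full thiadiazolimine inhibition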)
Procedure, shortened: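 Reaction: 0.1 nM purified PKM2 with 0.5 mM phosphoenolpyruvate and 0.1 mM ADP, room temperature, 1 h. Readout: luciferase-based ATP luminescence after stop reagent. Activators judged against a 0.3 nM enzyme column.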

[21] = biological target: alpha-glucosidase (Oryza sativa, rice) (UniProt Q653V4); experiment: Counterscreen for Glucocerebrosidase Inhibitors: qHTS Assay for Rice alpha-Glucosidase at pH 5.0 (AID 997);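 note: 0% = full activity with enzyme and -100% = basal without enzyme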
Procedure, shortened: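 Rice alpha-glucosidase (4 nM final) with 400 uM 4-methylumbelliferyl-alpha-D-glucopyranoside in citrate buffer pH 5.0, 20 min at room temperature, stopped at pH 10; fluorescence 365/440 nm, compounds 0.7 nM–77 uM, AC50 from Hill fits.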

[22] = qHTS Assay for Lipid Storage Modulators (AID 1519; calls by dose curve); conditions: Drosophila S3 cells, BODIPY lipid droplet/cell ratio, laser cytometry, cells loaded with oleic acid
Procedure, shortened: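 Cells seeded at 5,000 per well were treated with compounds over a concentration series and loaded with oleic acid (400 uM, as added). Lipid droplet fluorescence (488 nm excitation, 500-530 nm channel) was read by laser-scanning cytometry and normalized to 20 uM Triacsin C.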

[23] = biological target: Ubiquitin carboxyl-terminal hydrolase 1 (Homo sapiens) (UniProt O94782); experiment: Inhibitors of USP1/UAF1: Pilot qHTS (AID 504865);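 note: rhodamine fluorescence freed from ubiquitin-rhodamine substrate followed over time; top concentration of the series differs between compounds; % is set by controls: 0 for no effect and ±100 for the full control effect; nearly all actives have a fitted effect of over 35% in size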
Procedure, shortened: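 Enzyme-free wells gave the negative control, while test wells held 1nM USP1/UAF1 preincubated with compound for 15 min at room temperature. Ub-Rho at 150nM final started the reaction, and fluorescence at 480/540 nm was recorded kinetically.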

[24] = biological target: DNA dC->dU-editing enzyme APOBEC-3G (Homo sapiens) (UniProt Q9HC16); experiment: qHTS for inhibitors of Vif-A3G interactions: Validation (AID 588379); note: 0% is about no effect
Procedure, shortened: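 HeLa cells stably expressing Vif and A3G-eYFP, 700 cells/well, incubated overnight at 37 deg C, then exposed to compound overnight at 37 deg C. Inhibition of Vif-mediated degradation read as increased yellow fluorescence (Ex 488/Em 500-530) by laser-scanning cytometry.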

[25] = test system: Zika virus NS2B-NS3 protease; experiment: Primary screen GU AMC qHTS for Zika virus inhibitors (AID 1347154);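 note: 0% = no-inhibitor control and -100% = no-enzyme control; nearly all actives have a fitted effect of over 70% in size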
Procedure, shortened: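 Unlinked Zika NS2B hydrophilic domain/NS3 protease domain noncovalent complex (25 nM final) in 10 mM Tris-HCl pH 8.0, 0.01% Tween 20, with AMC peptide substrate. Fluorescence (ex 340, em 450 nm) change over 15 min, room temperature; percent inhibition fitted to 4-parameter Hill equation.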

[26] = Primary qHTS for small molecule stabilizers of the endoplasmic reticulum resident proteome: Secreted ER Calcium Modulated Protein (SERCaMP) assay (AID 1508630); note: % is set by controls: 0 for no effect and ±100 for the full control effect
Procedure, shortened: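 GLuc-SERCaMP-expressing SH-SY5Y cells, pretreated 16 h with compound, are challenged with thapsigargin to empty ER calcium stores; after 4 h, coelenterazine is added directly to the medium and luminescence is imaged.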

Sequence of Glucocorticoid receptor (Homo sapiens) (P04150 whole entry, looked up, the tested form may be a part): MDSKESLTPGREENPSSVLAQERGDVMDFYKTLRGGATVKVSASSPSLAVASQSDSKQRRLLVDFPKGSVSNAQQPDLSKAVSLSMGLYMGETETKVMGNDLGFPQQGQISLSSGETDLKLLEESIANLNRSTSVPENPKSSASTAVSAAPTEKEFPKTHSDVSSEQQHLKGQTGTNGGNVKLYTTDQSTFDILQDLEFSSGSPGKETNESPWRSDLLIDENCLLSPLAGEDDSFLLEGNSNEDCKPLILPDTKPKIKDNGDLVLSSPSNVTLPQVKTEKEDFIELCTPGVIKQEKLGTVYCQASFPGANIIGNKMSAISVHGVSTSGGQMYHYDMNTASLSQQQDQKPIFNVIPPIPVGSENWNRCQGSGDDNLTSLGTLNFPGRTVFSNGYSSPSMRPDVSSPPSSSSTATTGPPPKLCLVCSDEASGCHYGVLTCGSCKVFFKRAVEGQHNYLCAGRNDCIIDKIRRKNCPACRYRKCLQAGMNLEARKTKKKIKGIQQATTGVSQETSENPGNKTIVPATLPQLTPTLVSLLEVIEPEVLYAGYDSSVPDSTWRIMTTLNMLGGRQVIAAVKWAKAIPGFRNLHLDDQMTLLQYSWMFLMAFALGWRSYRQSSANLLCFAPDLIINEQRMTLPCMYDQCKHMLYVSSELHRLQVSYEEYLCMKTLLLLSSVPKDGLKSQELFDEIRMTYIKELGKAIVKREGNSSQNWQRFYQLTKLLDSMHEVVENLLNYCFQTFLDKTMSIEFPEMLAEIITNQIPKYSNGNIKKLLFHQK
Sequence of Cytochrome P450 1A2 (Homo sapiens) (P05177 whole entry, looked up): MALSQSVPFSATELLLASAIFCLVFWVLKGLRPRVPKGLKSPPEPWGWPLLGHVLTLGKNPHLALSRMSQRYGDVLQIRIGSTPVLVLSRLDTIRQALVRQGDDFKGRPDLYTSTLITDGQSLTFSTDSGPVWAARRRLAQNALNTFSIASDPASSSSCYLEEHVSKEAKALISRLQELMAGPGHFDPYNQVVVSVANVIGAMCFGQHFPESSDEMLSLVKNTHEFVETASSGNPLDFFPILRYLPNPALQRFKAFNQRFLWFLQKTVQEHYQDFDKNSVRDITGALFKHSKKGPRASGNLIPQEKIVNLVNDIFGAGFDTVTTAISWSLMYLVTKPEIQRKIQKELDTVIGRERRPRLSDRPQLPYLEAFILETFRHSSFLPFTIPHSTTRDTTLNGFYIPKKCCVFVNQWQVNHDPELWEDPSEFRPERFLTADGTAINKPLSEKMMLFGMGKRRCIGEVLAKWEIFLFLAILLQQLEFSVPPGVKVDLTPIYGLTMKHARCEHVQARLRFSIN
Sequence of Muscarinic acetylcholine receptor M1 (Rattus norvegicus) (P08482 whole entry, looked up): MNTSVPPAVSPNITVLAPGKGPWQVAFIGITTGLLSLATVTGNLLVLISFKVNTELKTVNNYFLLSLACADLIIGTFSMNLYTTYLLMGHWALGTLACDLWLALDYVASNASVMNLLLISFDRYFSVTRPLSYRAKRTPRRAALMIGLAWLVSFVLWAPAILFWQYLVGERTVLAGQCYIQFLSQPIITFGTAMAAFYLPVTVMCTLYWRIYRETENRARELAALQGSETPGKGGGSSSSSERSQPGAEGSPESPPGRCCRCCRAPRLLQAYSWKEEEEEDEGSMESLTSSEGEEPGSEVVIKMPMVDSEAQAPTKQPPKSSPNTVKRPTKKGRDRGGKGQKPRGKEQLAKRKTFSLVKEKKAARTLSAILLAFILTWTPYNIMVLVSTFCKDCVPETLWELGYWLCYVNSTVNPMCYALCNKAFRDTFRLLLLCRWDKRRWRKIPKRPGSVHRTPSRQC
Sequence of 3',5'-cyclic-AMP phosphodiesterase 4B (Homo sapiens) (Q07343 whole entry, looked up): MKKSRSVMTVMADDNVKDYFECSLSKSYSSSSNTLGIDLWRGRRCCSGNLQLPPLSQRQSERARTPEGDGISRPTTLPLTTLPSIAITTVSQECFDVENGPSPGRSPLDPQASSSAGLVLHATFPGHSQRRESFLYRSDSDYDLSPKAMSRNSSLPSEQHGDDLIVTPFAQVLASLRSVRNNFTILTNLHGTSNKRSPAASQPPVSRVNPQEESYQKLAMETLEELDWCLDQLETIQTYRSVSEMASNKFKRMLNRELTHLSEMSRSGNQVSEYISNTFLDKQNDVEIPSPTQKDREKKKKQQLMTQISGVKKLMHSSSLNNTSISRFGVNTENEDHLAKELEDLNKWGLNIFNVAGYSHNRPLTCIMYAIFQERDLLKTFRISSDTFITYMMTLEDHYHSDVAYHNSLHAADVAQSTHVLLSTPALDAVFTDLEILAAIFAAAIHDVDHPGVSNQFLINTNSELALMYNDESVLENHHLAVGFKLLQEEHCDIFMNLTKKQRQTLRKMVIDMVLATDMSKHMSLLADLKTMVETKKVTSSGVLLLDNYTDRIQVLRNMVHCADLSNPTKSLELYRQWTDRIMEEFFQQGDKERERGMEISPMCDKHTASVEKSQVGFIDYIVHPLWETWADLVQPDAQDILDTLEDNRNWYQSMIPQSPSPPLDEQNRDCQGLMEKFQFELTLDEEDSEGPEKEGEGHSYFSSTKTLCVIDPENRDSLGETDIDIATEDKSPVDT
Sequence of Cytochrome P450 3A4 (Homo sapiens) (P08684 whole entry, looked up): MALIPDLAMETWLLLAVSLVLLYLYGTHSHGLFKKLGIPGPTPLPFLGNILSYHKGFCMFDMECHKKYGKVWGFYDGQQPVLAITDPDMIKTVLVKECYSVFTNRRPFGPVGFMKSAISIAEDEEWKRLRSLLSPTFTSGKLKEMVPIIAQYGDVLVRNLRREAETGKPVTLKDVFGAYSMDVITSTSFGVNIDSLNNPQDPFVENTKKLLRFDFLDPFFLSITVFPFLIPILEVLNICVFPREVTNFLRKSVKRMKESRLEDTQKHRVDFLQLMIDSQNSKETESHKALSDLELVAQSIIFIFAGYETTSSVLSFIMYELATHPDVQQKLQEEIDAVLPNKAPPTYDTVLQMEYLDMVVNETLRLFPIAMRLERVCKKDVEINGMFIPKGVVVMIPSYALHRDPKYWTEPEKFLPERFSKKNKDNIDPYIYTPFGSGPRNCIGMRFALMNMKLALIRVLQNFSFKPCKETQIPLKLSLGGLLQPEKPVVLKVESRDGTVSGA
Sequence of Ubiquitin carboxyl-terminal hydrolase 1 (Homo sapiens) (O94782 whole entry, looked up): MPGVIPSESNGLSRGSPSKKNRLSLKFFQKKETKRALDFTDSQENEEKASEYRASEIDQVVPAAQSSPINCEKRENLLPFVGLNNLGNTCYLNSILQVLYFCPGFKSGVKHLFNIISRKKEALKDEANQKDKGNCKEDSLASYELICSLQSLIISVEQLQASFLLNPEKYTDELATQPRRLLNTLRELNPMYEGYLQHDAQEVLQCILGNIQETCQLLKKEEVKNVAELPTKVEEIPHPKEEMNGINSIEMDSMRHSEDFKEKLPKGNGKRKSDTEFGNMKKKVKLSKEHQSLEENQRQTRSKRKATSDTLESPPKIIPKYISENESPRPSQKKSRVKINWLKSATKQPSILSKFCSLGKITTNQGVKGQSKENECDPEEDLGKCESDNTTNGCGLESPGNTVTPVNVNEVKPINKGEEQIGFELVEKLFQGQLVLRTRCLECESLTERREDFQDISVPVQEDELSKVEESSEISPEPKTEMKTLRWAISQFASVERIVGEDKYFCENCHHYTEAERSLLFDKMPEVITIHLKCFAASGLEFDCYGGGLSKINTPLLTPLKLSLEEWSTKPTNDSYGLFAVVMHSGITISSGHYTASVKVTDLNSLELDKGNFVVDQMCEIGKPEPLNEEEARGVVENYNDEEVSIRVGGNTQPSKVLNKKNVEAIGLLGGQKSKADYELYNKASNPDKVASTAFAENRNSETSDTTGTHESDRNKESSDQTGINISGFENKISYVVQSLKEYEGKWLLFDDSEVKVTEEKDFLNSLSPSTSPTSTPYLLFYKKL
Sequence of Cytochrome P450 2C9 (Homo sapiens) (P11712 whole entry, looked up): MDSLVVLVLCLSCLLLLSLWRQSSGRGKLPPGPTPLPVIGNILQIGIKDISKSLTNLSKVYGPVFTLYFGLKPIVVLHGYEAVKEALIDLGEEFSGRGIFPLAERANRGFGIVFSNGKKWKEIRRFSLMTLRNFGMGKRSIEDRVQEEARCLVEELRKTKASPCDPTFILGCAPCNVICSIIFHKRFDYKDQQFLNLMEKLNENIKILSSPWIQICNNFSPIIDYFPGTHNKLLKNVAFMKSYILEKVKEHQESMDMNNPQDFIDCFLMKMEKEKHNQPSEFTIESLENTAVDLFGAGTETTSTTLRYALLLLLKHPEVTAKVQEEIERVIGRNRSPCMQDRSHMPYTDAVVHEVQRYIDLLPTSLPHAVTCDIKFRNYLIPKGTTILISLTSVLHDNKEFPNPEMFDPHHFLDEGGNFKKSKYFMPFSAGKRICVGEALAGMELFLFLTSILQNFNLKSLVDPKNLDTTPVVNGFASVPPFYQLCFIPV
Sequence of Pyruvate kinase (Leishmania mexicana) (Q27686 2-499 E452W): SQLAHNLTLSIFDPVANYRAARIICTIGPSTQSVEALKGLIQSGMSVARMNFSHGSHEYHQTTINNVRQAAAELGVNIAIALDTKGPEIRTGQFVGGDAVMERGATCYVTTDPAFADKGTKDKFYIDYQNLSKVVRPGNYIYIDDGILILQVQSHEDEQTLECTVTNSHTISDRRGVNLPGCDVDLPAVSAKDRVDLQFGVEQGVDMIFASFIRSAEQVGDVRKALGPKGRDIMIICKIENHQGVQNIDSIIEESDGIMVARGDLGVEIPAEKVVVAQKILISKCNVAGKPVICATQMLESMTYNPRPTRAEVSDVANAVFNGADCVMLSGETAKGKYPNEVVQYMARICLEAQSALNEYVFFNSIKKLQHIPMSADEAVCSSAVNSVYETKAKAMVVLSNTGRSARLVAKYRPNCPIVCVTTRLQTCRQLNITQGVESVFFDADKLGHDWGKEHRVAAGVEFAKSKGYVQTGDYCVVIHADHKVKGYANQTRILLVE

C=C[C@H](N)CCC(=O)O
1.97% and -5.49%: max response ([22]; measured here: lipid channel max response)
inactive: activity change, negative = inhibition ([1]; at 17.2 µM (top of the series)) -1.55% | activity change, negative = inhibition ([1]; at 38 µM (top of the series)) 6.29% | Potency [2] | activity change, negative = inhibition ([3]; at 17.2 µM (top of the series)) -1.05% | activity change, negative = inhibition ([3]; at 38 µM (top of the series)) 2.77% | activity, negative = inhibition ([4]; at 17.2 µM (top of the series)) -1.55% | activity, negative = inhibition ([4]; at 38 µM (top of the series)) -14.6% | Potency [5] > 46 µM and > 20.6 µM | Potency [6] > 46 µM and > 20.6 µM | Potency [7] | Potency [8] | outcome [9] | Potency [10] | Potency [11] | Potency [12] | Potency [13] | outcome [14] | Potency [15] | outcome [16] | Potency [17] | Potency [18] | Potency [19] | outcome [20] | outcome [21] | activity change, negative = inhibition ([22]; at 25.7 µM (top of the series)) -2.99% | activity change, negative = inhibition ([22]; at 57.5 µM (top of the series)) -0.953% | Potency [23] | Potency [24] | Potency [25] | Potency [26]
3.82% and -3.83%: max response ([22]; measured here: cell count channel max response)
